Bioassay records from PubChem.
The list is not random: actives were taken first. Their share in the collection is about 4.6%.
NLRP3 yeast inh – NALP3 inhibition in yeast; inhibition, % at 10 µM; 330,000 tested, 0.39% active; Yeast reconstituted NLRP3/ASC/caspase-1, beta-gal luminescence, 24 h;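 active = inhibition of 50% or more; inactive = inhibition below 50%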;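 note: plate controls were induced DMSO wells for no effect and uninduced yeast grown without galactose for full effect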
tim10-1 inh – growth inhibitors of tim10-1 mutant yeast | S. cerevisiae tim10-1 ts strain growth, BacTiter-Glo, 24 h | inhibition, % at 20 µM | 330,000 tested, 2.2% active;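 active = inhibition of at least 40%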;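 note: mutant grown at 25 °C; 0% = DMSO wells with yeast and 100% = wells holding no yeast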
SKKanGAS inh – blocks kanamycin growth of S. pyogenes SKKanGAS strain. BacTiter-Glo, 6 h. inhibition, % at 7.5 µM. 300,000 tested, 1.3% active. AID 1662;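 active = mean replicate score, as percent of positive control median, at least 50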;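 note: strain carries kanamycin resistance gene driven by streptokinase promoter and grows in 40 µg/ml kanamycin; loss of luminescence reflects streptokinase promoter inhibition or plain growth inhibition; 0% = median of DMSO wells and 100% = positive control at its reference dose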
PfHsp90 yeast 2 – reduces growth (ATP signal) of yeast expressing P. falciparum Hsp90 | S. cerevisiae expressing PfHsp90, BacTiter-Glo ATP, 48 h; yeast lacking PDR1 and PDR3 efflux regulators | inhibition, % at 9.4 µM | 310,000 tested, 0.32% active;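 active = every replicate shows inhibition above about 80%, whatever the replicate mean, limit read from the data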;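 note: 0% = DMSO neutral controls and 100% = 20 µM radicicol positive controls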
TIM10 inh – inhibits growth of TIM10 yeast strain; inhibition, % at 10 µM; 330,000 tested, 1.4% active; S. cerevisiae TIM10 strain growth, BacTiter-Glo luminescence, 24 h; AID 463195;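 active = inhibition of 40% or more at the single tested concentration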;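 note: wild-type TIM10 isogenic control strain grown at permissive 25 °C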
tim23-1 inh – growth inhibitors of tim23-1 mutant yeast | inhibition, % at 20 µM | S. cerevisiae tim23-1 growth, BacTiter-Glo luminescence, 24 h | 330,000 tested, 1.3% active | AID 463212;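 active = growth inhibition of the mutant yeast at or above 50%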;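 note: temperature-sensitive mutant grown at 25 °C; plate controls were DMSO-treated mutant yeast for no effect and medium wells lacking yeast for full effect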
tim10-1 conf – tim10-1 yeast growth inhibition, confirmed. shares compounds with tim10-1 inh. S. cerevisiae tim10-1 ts strain growth, BacTiter-Glo, 24 h. inhibition, % at 20 µM. 7,400 tested, 56% active;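 active = inhibition of yeast growth at or above a set limit in either of two repeat tests at 20 µM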;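 note: tim10-1 mutant grown at permissive 25 °C to find synthetic lethal compounds; 0% = DMSO yeast wells and 100% = medium wells without yeast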
tim10 confirm – confirmation of TIM10 yeast growth inhibitors; AID 463215; S. cerevisiae tim10 strain growth, BacTiter-Glo luminescence, 24 h; shares compounds with TIM10 inh; 4,600 tested, 63% active; inhibition, % at 10 µM;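 active = inhibition of yeast growth at or above a set limit in either of two replicates at 10 µM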;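 note: this counterscreen used the strain with wild-type TIM10; 0% = yeast with DMSO and 100% = medium wells lacking yeast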
tim23-1 conf – tim23-1 yeast growth inhibition, confirmed | shares compounds with tim23-1 inh | S. cerevisiae tim23-1 growth, BacTiter-Glo luminescence, 24 h | inhibition, % at 20 µM | 4,400 tested, 83% active | AID 463218;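 active = inhibition above about 39% in either of two replicate wells at 20 µM, limit read from the data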;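 note: temperature-sensitive tim23-1 mutant grown at 25 °C; 0% = DMSO wells with yeast and 100% = medium wells without yeast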
* = called active by the depositor; . = no result given.

SMILES	NLRP3 yeast inh	tim10-1 inh	SKKanGAS inh	PfHsp90 yeast 2	TIM10 inh	tim23-1 inh	tim10-1 conf	tim23-1 conf	others
O=C(c1cccs1)c1no[n+]([O-])c1C(=O)c1cccs1	24.5	72.3*	0.8	104.7*	-5.7	81.2*	86.8*	96.8*
COc1ccccc1OCCN1CSC(=S)N(C)C1	38.3	41.6*	16.2	-102.2	53.2*	71.6*	31.4*	60.0*	tim10 confirm=-18.1
Nc1c(C(=O)Nc2ccccc2)c2nc3ccccc3nc2n1-c1ccc(O)cc1	5.3	24.6	37.5	8.9	12.7	4.9	.	.
O=c1oc(-c2ccc([N+](=O)[O-])cc2)nc2ccccc12	8.7	1.1	3.4	-21.8	28.7	11.1	.	.
Oc1ccc(/C=N/NC(=S)Nc2cccnc2)cc1	12.5	13.2	-0.2	12.4	-6.7	2.2	.	.
Cc1sc(N)nc1-c1ccc(Oc2ccccc2)cc1	37.4	40.3*	34.1	-11.4	29.1	69.3*	50.5*	57.0*
Cc1cccc(/C(N)=N/OC(=O)c2ccco2)c1	3.0	41.5*	-5.3	-2.6	26.5	59.3*	31.8*	43.2*
CC(Sc1nnc(C2CC2)n1Cc1ccccc1)C(=O)N1CCNC1=O (stereo unspecified)	4.8	-11.4	.	22.6	-0.3	-4.5	.	.
O=[N+]([O-])c1ccc(NC(=S)N2CCc3ccccc32)cc1	31.4	49.4*	.	-7.8	34.7	54.2*	41.7*	48.7*
CSc1nc2ccc(NS(=O)(=O)c3c(Cl)cccc3Cl)cc2s1	24.0	42.6*	34.0	-38.1	35.4	51.9*	29.8*	56.6*
c1ccc(NC2=NCCN2CC2CCCCCC2)cc1	19.3	0.9	.	2.8	6.7	8.9	.	.
CCOc1ccccc1NS(=O)(=O)c1ccc(-c2cnc(C3CC3)o2)cc1	15.5	34.1	-12.7	10.7	-16.0	27.0	.	.
NNC(=O)c1cc2c(s1)-c1cc(Cl)ccc1SC2	8.9	56.9*	10.3	-1.3	26.8	54.8*	43.8*	49.2*
O=C(Cc1c(F)cccc1Cl)c1ccc(O)cc1O	39.0	47.9*	-10.7	-20.5	56.5*	67.2*	60.0*	68.2*	tim10 confirm=57.8*
Oc1ccc(-c2csc(Nc3ccccn3)n2)cc1O	12.4	22.0	-0.2	14.8	9.8	12.8	.	.
COc1ccc(/C=C2\SC(=O)NC2=S)cc1OC	20.5	40.8*	12.4	-68.5	32.7	51.6*	37.0*	48.1*
COc1ccc2nc(NC(=O)c3ccoc3C)sc2c1	34.8	58.1*	65.8*	54.4	46.5*	55.1*	59.1*	61.1*	tim10 confirm=31.8*
Cc1ccc(N=CC2=C(O)CC(C)(C)CC2=O)nc1	10.3	7.6	-1.9	-29.7	-3.0	1.0	.	.
O=C(NC(=S)Nc1ccc(F)cc1)C1CCCCC1	26.7	22.9	1.3	4.9	14.6	41.8	.	.
Cc1ccccc1NC1=NC(=S)N(c2ccccc2)C12CCOC(C)(C)C2 (stereo unspecified)	3.5	36.6	6.8	-10.8	37.4	30.3	.	.
COc1ccc2nc(NC(=O)CN3C(=O)NC4(CCCCC4)C3=O)sc2c1	3.0	9.3	7.0	-3.4	-2.1	-1.1	.	.
C(=C\c1ccccc1)/CSc1nnc(-c2cnccn2)n1Cc1ccco1	8.9	3.1	5.5	-20.3	7.9	29.1	.	.
O=C(NCCC1=CCCCC1)c1cnsn1	-3.8	12.0	-0.8	-17.6	1.5	6.3	.	.
Cc1ccc(C)c(NC(=S)NNC(=O)c2csc(C)c2C)c1	0.7	24.7	-0.5	4.8	25.9	26.2	.	.
O=C(OCc1nc2ccccc2s1)c1ccc(Br)o1	5.9	13.2	-1.5	-13.4	2.7	16.6	.	.
